Measurements from PubChem BioAssay AID1159580 (chemical genetic matrix, 2015).
In all, about 5,500 compounds went through this assay and about 2,000 (36%) were called active. Roughly 18% stayed inconclusive and do not appear here. No stated cut-off is given here; in the data, active means normalized growth mostly below about 0.91 (no sharp cut-off); inconclusive means no clear call, values can overlap the other calls; inactive means mostly above about 0.92. Some of the results follow.

Assay: chemical genetic growth profiling, strain panel (AID 1159580);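 further: tested at 20 µM; growth read once vehicle control cultures reached saturation at 30 °C; 1 = growth at the plate median or of vehicle wells; lower values mean less growth of the strain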
Details: S. cerevisiae deletion strains, growth OD
[1] = locus YAR019C, strain CDC15, hits give low values
[2] = locus YBL105C, strain PKC1, hits give low values
[3] = locus YBR135W, strain CKS1, hits give low values
[4] = locus YBR136W, strain MEC1, hits give low values
[5] = locus YBR160W, strain CDC28, hits give low values
[6] = locus YDL017W, strain CDC7, hits give low values
[7] = locus YDL028C, strain MPS1, hits give low values
[8] = locus YDL101C, strain DUN1, hits give low values
[9] = locus YDL108W, strain KIN28, hits give low values
[10] = locus YDL132W, strain cdc53, hits give low values
[11] = locus YDL214C, strain PRR2, hits give low values
[12] = locus YDR052C, strain DBF4, hits give low values
[13] = locus YDR054C, strain cdc34, hits give low values
[14] = locus YDR226W, strain ADK1, hits give low values
[15] = locus YDR477W, strain SNF1, hits give low values
[16] = locus YER123W, strain YCK3, hits give low values
[17] = locus YER133W, strain GLC7, hits give low values
[18] = locus YFL009W, strain cdc4, hits give low values
[19] = locus YFL029C, strain CAK1, hits give low values
[20] = locus YFR003C, strain YPI1, hits give low values
[21] = locus YFR019W, strain FAB1, hits give low values
[22] = locus YFR028C, strain CDC14, hits give low values
[23] = locus YGR040W, strain KSS1, hits give low values
[24] = locus YGR052W, strain FMP48, hits give low values
[25] = locus YGR092W, strain DBF2, hits give low values
[26] = locus YHR030C, strain SLT2, hits give low values
[27] = locus YHR079C, strain IRE1, hits give low values
[28] = locus YHR082C, strain KSP1, hits give low values
[29] = locus YHR205W, strain SCH9, hits give low values
[30] = locus YIL147C, strain SLN1, hits give low values
[31] = locus YJL095W, strain BCK1, hits give low values
[32] = locus YJL128C, strain PBS2, hits give low values
[33] = locus YJL157C, strain FAR1, hits give low values
[34] = locus YJR016C, strain ILV3, hits give low values
[35] = locus YJR066W, strain TOR1 (second series), hits give low values
[36] = locus YJR066W, strain TOR1, hits give low values
[37] = locus YKL048C, strain ELM1, hits give low values
[38] = locus YKL067W, strain YNK1, hits give low values
[39] = locus YKL101W, strain HSL1, hits give low values
[40] = locus YKL193C, strain SDS22, hits give low values
[41] = locus YKL203C, strain TOR2, hits give low values
[42] = locus YLR113W, strain HOG1, hits give low values
[43] = locus YLR133W, strain CKI1, hits give low values
[44] = locus YLR403W, strain SFP1, hits give low values
[45] = locus YML070W, strain DAK1, hits give low values
[46] = locus YMR001C, strain CDC5, hits give low values
[47] = locus YMR205C, strain PFK2 (second series), hits give low values
[48] = locus YMR277W, strain FCP1, hits give low values
[49] = locus YNL006W, strain LST8, hits give low values
[50] = locus YNL020C, strain ARK1, hits give low values
[51] = locus YNL161W, strain CBK1, hits give low values
[52] = locus YNL183C, strain NPR1, hits give low values
[53] = locus YNL207W, strain RIO2, hits give low values
[54] = locus YNL222W, strain SSU72, hits give low values
[55] = locus YNL307C, strain MCK1 (second series), hits give low values
[56] = locus YOL078W, strain AVO1, hits give low values
[57] = locus YOL136C, strain PFK27, hits give low values
[58] = locus YOR061W, strain CKA2, hits give low values
[59] = locus YOR119C, strain RIO1, hits give low values
[60] = locus YOR231W, strain MKK1, hits give low values
[61] = locus YOR329C, strain SCD5, hits give low values
[62] = locus YPL031C, strain PHO85, hits give low values
[63] = locus YPL153C, strain RAD53, hits give low values
[64] = locus YPL204W, strain HRR25, hits give low values
[65] = locus YPL209C, strain IPL1, hits give low values
[66] = locus YPL256C, strain CLN2, hits give low values
[67] = locus YPR025C, strain CCL1, hits give low values
[68] = locus YPR106W, strain ISR1, hits give low values
[69] = locus YPR111W, strain DBF20, hits give low values
[70] = strain NNK1, hits give low values
[71] = strain TSCII, hits give low values

Measured: normalized growth

Oc1ccc2c3c1O[C@H]1[C@@H](O)CC[C@@]4(O)C(C2)N(CC2CCC2)CCC314 (stereo partly drawn)
inactive: locus YAL040C, strain CLN3, hits give low values 1.01 | locus YCL061C, strain MRC1 (second series), hits give low values 0.998 | locus YDR150W, strain NUM1, hits give low values 1.01 | locus YDR363W, strain ESC2, hits give low values 1.01 | locus YER002W, strain NOP16, hits give low values 1 | locus YMR263W, strain SAP30, hits give low values 1 | locus YMR307W, strain GAS1, hits give low values 0.998 | locus YNL128W, strain TEP1, hits give low values 0.995 | locus YNL153C, strain GIM3, hits give low values 1.01 | locus YNL175C, strain NOP13, hits give low values 1.01 | locus YNL197C, strain WHI3, hits give low values 1.03 | locus YNL224C, strain SQS1, hits give low values 1.02 | locus YNL322C, strain KRE1, hits give low values 1.01 | locus YOR083W, strain WHI5 (second series), hits give low values 0.984 | locus YPL241C, strain CIN2, hits give low values 1

O=C(c1ccc(Cl)cc1)N(Cc1ccccc1)Cc1cccnc1
inactive: [1] 0.994 | [2] 0.985 | [3] 0.989 | [4] 0.979 | [5] 0.986 | [6] 0.981 | [7] 0.989 | [8] 0.987 | [9] 0.98 | [10] 0.993 | [11] 0.866 | [12] 0.985 | [13] 0.987 | [14] 0.987 | [15] 0.886 | [16] 0.748 | [17] 0.868 | [18] 0.994 | [19] 0.996 | [20] 0.983 | [21] 0.801 | [22] 0.992 | [23] 0.874 | [24] 0.869 | [25] 0.865 | [26] 0.976 | [27] 0.96 | [28] 0.896 | [29] 0.918 | [30] 0.977 | [31] 0.862 | [32] 0.956 | [33] 0.845 | [34] 0.99 | [35] 0.853 | [36] 0.89 | [37] 0.965 | [38] 0.885 | [39] 0.905 | [40] 0.987 | [41] 0.944 | [42] 0.884 | [43] 0.905 | [44] 0.864 | [45] 0.859 | [46] 0.991 | [47] 0.885 | [48] 0.989 | [49] 1.01 | [50] 0.885 | [51] 0.994 | [52] 0.909 | [53] 0.986 | [54] 0.989 | [55] 0.885 | [56] 0.994 | [57] 0.877 | [58] 0.828 | [59] 0.915 | [60] 0.912 | [61] 0.991 | [62] 0.877 | [63] 0.851 | [64] 0.885 | [65] 0.988 | [66] 0.966 | [67] 0.984 | [68] 0.995 | [69] 0.998 | [70] 0.991 | [71] 0.995

O=S(=O)(c1ccc(Cl)cc1)N(Cc1cccnc1)Cc1ccc(Cl)cc1Cl
active: [15] 0.537 | [16] 0.469 | [17] 0.57 | [21] 0.727 | [23] 0.518 | [24] 0.543 | [26] 0.465 | [31] 0.273 | [35] 0.586 | [36] 0.46 | [41] 0.408 | [42] 0.54 | [44] 0.549 | [45] 0.673 | [47] 0.713 | [52] 0.47 | [59] 0.428 | [62] 0.478 | [63] 0.42 | [64] 0.526 | [66] 0.674
inactive: [1] 0.951 | [2] 0.966 | [3] 0.962 | [4] 0.95 | [5] 0.969 | [6] 0.968 | [7] 0.96 | [8] 0.967 | [9] 0.946 | [10] 0.929 | [11] 0.732 | [12] 0.924 | [13] 0.928 | [14] 0.938 | [18] 0.947 | [19] 0.942 | [20] 0.963 | [22] 0.94 | [25] 0.704 | [27] 0.55 | [28] 0.7 | [29] 0.583 | [30] 0.939 | [32] 0.958 | [33] 0.715 | [34] 0.949 | [37] 0.89 | [38] 0.745 | [39] 0.799 | [40] 0.941 | [43] 0.767 | [46] 0.963 | [48] 0.932 | [49] 0.959 | [50] 0.743 | [51] 0.968 | [53] 0.913 | [54] 0.961 | [55] 0.68 | [56] 0.946 | [57] 0.711 | [58] 0.787 | [60] 0.593 | [61] 0.96 | [65] 0.949 | [67] 0.952 | [68] 0.962 | [69] 0.975 | [70] 0.948 | [71] 0.927

O=C(c1cccs1)N(Cc1cccnc1)Cc1ccc(Cl)cc1Cl
inactive: [1] 0.979 | [2] 0.966 | [3] 0.961 | [4] 0.955 | [5] 0.964 | [6] 0.968 | [7] 0.961 | [8] 0.97 | [9] 0.96 | [10] 0.96 | [11] 0.94 | [12] 0.96 | [13] 0.968 | [14] 0.96 | [15] 0.934 | [16] 0.887 | [17] 0.946 | [18] 0.96 | [19] 0.97 | [20] 0.966 | [21] 0.918 | [22] 0.965 | [23] 0.92 | [24] 1.01 | [25] 0.984 | [27] 1.21 | [28] 1.07 | [29] 0.971 | [30] 0.964 | [31] 1.04 | [32] 0.939 | [33] 0.95 | [34] 0.971 | [35] 0.941 | [36] 1.1 | [37] 0.963 | [38] 0.938 | [39] 0.929 | [40] 0.969 | [41] 1.02 | [42] 1 | [43] 0.945 | [44] 0.965 | [45] 0.929 | [46] 0.966 | [47] 0.944 | [48] 0.974 | [49] 0.967 | [50] 0.947 | [51] 0.968 | [52] 1.04 | [53] 0.969 | [54] 0.957 | [55] 0.955 | [56] 0.962 | [57] 0.906 | [58] 0.929 | [59] 0.978 | [60] 0.997 | [61] 0.972 | [62] 0.927 | [63] 0.937 | [64] 0.902 | [65] 0.969 | [67] 0.965 | [68] 0.969 | [69] 0.955 | [70] 0.975 | [71] 0.966
active: [26] 1.22 [resistant] | [66] 1.15 [resistant]
